# The campaign covered roughly 69,000 compounds. About 8,600 (12%) showed an effect of 50% or more. This excerpt belongs to a sample that is enriched for strong results.
# Tested on: Plasmodium berghei
# Experiment: Screen against P. berghei liver stage (PbLuc), transformed with Luciferase, at 10uM
# Format: functional, HepG2
# Details: tested at 10 uM
row,Structure (SMILES),INHIBITION [%]
1,COCCC(=O)N1C[C@@H]2CC[C@H]1CN(C1Cc3ccccc3C1)C2,-20.6
2,O=C(NC1(c2cccc(F)c2)CCOCC1)c1ccoc1,18.5
3,CCn1cc(CN2CCCC(COc3ccccc3F)C2)cn1 (stereo unspecified),69.3
4,Cc1cc(C(=O)N2CCOC(c3ccc(Cl)c(Cl)c3)C2)[nH]n1 (stereo unspecified),81
5,O=C(Cc1cn2ccsc2n1)N1CCCC(n2cccn2)C1 (stereo unspecified),-1.12
6,COc1cccc(C(=O)N2CCC(Nc3ccc(C)nn3)CC2)c1,21.5
7,CC(C)c1nccn1C1CCCN(C(=O)CN(C)C2CC2)C1 (stereo unspecified),19.6
8,CCNC(=O)C1CCN(c2cc(-c3ccccc3)nc3ccnn23)C1 (stereo unspecified),33
9,CC(C(=O)NCCOc1ccc(F)cc1)n1cncn1 (stereo unspecified),-44.3
10,COCC1c2c(cnn2C)CCN1C(=O)c1cscn1 (stereo unspecified),56.6
11,Cc1ccc(CN2CCN(C(=O)CCc3nc(Cl)n[nH]3)CC2=O)cc1,29.4
12,Cc1cccc(-c2ccc(C(=O)NCC3CCCOC3)c(=O)[nH]2)c1 (stereo unspecified),-24.2
13,Cc1ccc(CN2CCC(NC(=O)c3scnc3C)CC2)cc1,40.9
14,COc1ccccc1CNC(=O)c1ccccc1-n1cnc(CN)c1,-1.85
15,CC1c2ncc(Cn3cncn3)n2CCN1C(=O)c1cscn1 (stereo unspecified),-6.3
16,O=C(c1ccc(F)cc1F)N1C[C@@H]2CC[C@H]1CN(Cc1ccccc1)C2,41.5
17,CCC(NC(=O)c1cccc(N2CCCC2=O)c1)c1ccc(OC)cc1 (stereo unspecified),52.6
18,CC(=O)NCC1(COc2cnccn2)C[C@@H](O)[C@@H](O)C1 (stereo partly specified),-3.52
19,CCC(NC(=O)c1cnc(-c2cccnc2)nc1)c1ccnn1C (stereo unspecified),-31.4
20,CNS(=O)(=O)Cc1ccc(CNc2cncc(-n3cccn3)n2)cc1,44.2
21,CC(C)OC(=O)N1CCCC(c2nccn2Cc2ccncc2)C1 (stereo unspecified),50.3
22,COc1ccccc1OCc1cc(C(=O)N2CC(O)C2)n[nH]1,-34.5

row,Structure (SMILES),INHIBITION [%]
1,CC(C)C(=O)NS(=O)(=O)c1ccc(C#N)cc1C(F)(F)F,-4.94
2,CN1CCN([C@@H]2CCN(CC3=Cc4cc(Cl)ccc4OC3)C[C@H]2O)CC1,62.4
3,Cc1c[nH]c(C2COCCN2C(=O)CCc2c(C)n[nH]c2C)n1 (stereo unspecified),-3.65
4,Cc1cc(N)nc(SC2CCCN(Cc3ccccc3)C2=O)n1 (stereo unspecified),26.8
5,Cc1cnn(CCNC(C)c2nnc(-c3ccccc3)o2)c1 (stereo unspecified),54.8
6,CS(=O)(=O)NCCCN1CCCC1c1ccccc1 (stereo unspecified),9.25
7,CCn1ncc(CN2C[C@@H]3CCCN3C[C@@H]2CCSC)c1C,46
8,CN(C)c1nccnc1C1CCN(C2CCCCC2O)CC1 (stereo unspecified),17.4
9,CNc1ccnc(NCC(=O)Nc2cc(C)ccc2OC)n1,53
10,Oc1cc(-c2nccs2)nc(C2CCN(Cc3cccs3)CC2)n1,2.55
11,COc1cccc(-c2ccc3nc(C4CCN(C(C)=O)CC4)nn3c2)c1,56.4
12,Cc1c(Cl)cc(C(=O)N(CCO)Cc2nccn2C)cc1Cl,-8.47
13,CC(C)NC(=O)N1CCC2(CC(=O)N(c3cccc(F)c3)C2)C1 (stereo unspecified),7.65
14,Cn1cnnc1C1CCCN(Cc2nc(Cc3ccccc3)no2)C1 (stereo unspecified),3.13
15,O=C(NCc1nc(NC2CCCC2)c2cc(Cl)ccc2n1)c1cncs1,68.6
16,Cc1ccc(S(=O)(=O)n2ccn(C(=O)CC(C)C)c2=O)cc1,40
17,CC1(c2cc[nH]n2)CCN(C(=O)c2ccc(Cl)cc2)CC1,-2.09
18,O=C(Cc1c(F)cccc1Cl)Nc1cccc(N2CCCC2)c1,43.4
19,CCCc1nc(CN(CCO)Cc2cc(Br)ccc2F)no1,39.4
20,Cc1nn(C)c2nc(N3CCC(C(O)Cc4ccccc4)CC3)sc12 (stereo unspecified),75.1
21,O=C(NCc1ccccc1F)C1=NOC2(CCNC2)C1 (stereo unspecified),7.65
22,COCCNC(=O)[C@@]12CCO[C@@H]1CCN(Cc1scnc1C)C2,8.67

row,Structure (SMILES),INHIBITION [%]
1,CC(=O)Nc1nc(-c2ccc(F)cc2)c[nH]1,63.6
2,COc1ccc(CNC2CCCN(Cc3noc(C)n3)C2)cc1F (stereo unspecified),40.3
3,O=C1COc2cc(C(=O)N3CCCC(n4cccn4)C3)ccc2N1 (stereo unspecified),-24.2
4,COc1ccc(Cl)cc1C(=O)NC(CC(=O)O)c1cccs1 (stereo unspecified),29.7
5,CN(C)S(=O)(=O)N1CCC(c2ccncc2)CC1,-33.4
6,Cc1nc2c(c(=O)[nH]1)CCN(Cc1ccc3c(c1)CCCN3C)C2,31.6
7,CCNC(=O)c1ccc2c(c1)nc1n2CCN(C(C)C)C1,-17.2
8,COCc1cccc(S(=O)(=O)Nc2ncc(C)s2)c1,14.2
9,CN1CC2(CCCN(Cc3cccc(Oc4ccccc4)c3)C2)OC1=O (stereo unspecified),42.5
10,O=C(NC[C@]12COC[C@H]1CN(Cc1ccco1)C2)c1ccccc1,54.7
11,NS(=O)(=O)Cc1ccc(CNc2cncc(-n3cccn3)n2)cc1,11.6
12,COCCN(Cc1cccs1)c1nc(CCN)nc2ccccc12,-17.3
13,COCCN(CCOC)C(=O)c1ccoc1C,-0.551
14,COc1ccc2ncn(Cc3ncc[nH]3)c(=O)c2c1,-64.3
15,CC(c1ccco1)N(C(=O)NCc1ccon1)C1CC1 (stereo unspecified),72.6
16,CC(C)C1CN(C(=O)c2cc(=O)[nH]c(=O)[nH]2)CCC(=O)N1CC1CC1 (stereo unspecified),9.35
17,Cc1cc(C)n(Cc2cc(C(=O)N3CCCC3c3ccccn3)n[nH]2)n1 (stereo unspecified),39.7
18,NC(=O)COc1ccc(CN2CCC3(CC2)[C@H](O)C[C@@H]3O)cc1Cl,28.7
19,CN(C)CCO[C@@H]1CC[C@H]2[C@H]1OCCN2C(=O)c1ccncc1,29.3
20,COc1ccc(CN(C)Cn2cc(C)n(-c3cc(C)on3)c2=O)cc1,19.3
21,CC(C)c1noc(CCC(=O)NC(C)c2ccccn2)n1 (stereo unspecified),-40.96
22,CC(C)n1ncc2c1NC(=O)CC21C(=O)Nc2c(Br)cc(Cl)cc21 (stereo unspecified),59.3

row,Structure (SMILES),INHIBITION [%]
1,Cc1nnc(N2CCCC3(CN(Cc4cnn(C)c4)CCO3)C2)o1 (stereo unspecified),41.2
2,O=C(NCc1nnc2n1CCCC2)N1CCc2sccc2C1,5.7
3,CC(=O)N1CCN(CCNS(=O)(=O)c2c(F)cccc2F)CC1,31.6
4,COCCN1C[C@@H]2[C@@H](OC)CCN(C(=O)c3cccc(OC)c3)[C@@H]2C1,11.6
5,O=C(O)c1cccnc1CN(Cc1ccsc1)C1CC1,87.5
6,CS(=O)(=O)c1cccc(C(N)c2ccccc2)c1 (stereo unspecified),-19.4
7,O=C(N1CCCC1)N1CCn2c(nnc2C2CCCN2)C1 (stereo unspecified),27.5
8,COc1ccc(CNC(=O)CCN2C[C@@H](C)[C@](O)(C3CC3)C2)cc1,25.4
9,COc1cc(C2CC(=O)Nc3c2cnn3C)ccc1O (stereo unspecified),10.9
10,Cc1cc(N(Cc2cccs2)C2CC2)n2nc(C(F)(F)F)nc2n1,26.6
11,N#Cc1cccc(N2CC3(CCN(C(=O)NC4CC4)C3)CC2=O)c1 (stereo unspecified),33.4
12,Cc1nc(C2CCCN2Cc2cc(=O)n(C)c(=O)n2C)no1 (stereo unspecified),15.3
13,Cc1cc2n(n1)CC(CNCc1ccc(OCC3CC3)nc1)CN2 (stereo unspecified),60.7
14,CCc1ccc(S(=O)(=O)NCCOc2ccc3nnc(C)n3n2)s1,31
15,Cc1ccc(C(=O)Nc2cn[nH]c2)cc1,31.005
16,Cc1nc[nH]c1CN1C[C@H]2CC[C@@H](C1)N(C(=O)CCn1cncn1)C2,40.2
17,Cc1cccc(SC2CCN(C(=O)CCCn3cnnn3)CC2)c1,43.8
18,COC1CCN(C(=O)NCC(N)=O)CC(=O)N(C)c2ccccc21 (stereo unspecified),16.2
19,CN(C)C(=O)COC[C@]12COC[C@H]1CN(Cc1ccco1)C2,-3.33
20,Cc1ccc2oc([C@H]3CCN(Cc4ccccc4)C3)nc2c1,22.3
21,c1ccc(CN2C[C@@H]3OCCN(c4ncccn4)[C@@H]3C2)nc1,38.1
22,O=C(c1ccccc1C1CCNC1)N1CCC(N2CCC(O)CC2)CC1 (stereo unspecified),11.5

row,Structure (SMILES),INHIBITION [%]
1,CC(=O)c1ccc(C(=O)N2C[C@H]3CC[C@@H](C2)N(Cc2ccccc2)C3)s1,-52.1
2,CC(C)(Oc1ccc(C(N)=O)cc1)C(=O)N(CCC#N)CC1CCCO1 (stereo unspecified),28.3
3,Cc1noc(C)c1CN(C)C(=O)C1CCCc2ccccc21 (stereo unspecified),26.6
4,CN(C)C(=O)Cc1ccc(NC(=O)NC2CCCC2)cc1,-36.6
5,Clc1cccc(N[C@H]2CCCN[C@H]2Cc2ccccc2)c1,91.6
6,CC(=O)N1N=C(c2cccs2)OC1C(=O)Nc1ccc(C(C)C)cc1 (stereo unspecified),6.55
7,O=C(NCCN1CCCCCC1)c1coc(COc2ccc(F)cc2)n1,7.15
8,Cc1nc(CN(C)C2CCN(Cc3c(C)noc3C)C2)no1 (stereo unspecified),21.5
9,Fc1ccc(NCc2ccncc2)c(OC(F)F)c1,73.2
10,Fc1ccc(OCCNC2CCN(Cc3ccncc3)CC2)c(F)c1,61.3
11,O=C(CCN1CCc2ccccc21)N1C[C@@H](O)[C@H](N2CCCC2)C1,56.8
12,CN(Cc1cccs1)C(=O)CN1CCOC(Cn2cncn2)C1 (stereo unspecified),62.6
13,COC(=O)c1ccoc1CN(C)Cc1ccccc1,37.1
14,Cn1nccc1C1CCN(Cc2ccn(-c3ccccc3)n2)CC1,74.2
15,N[C@@H]1CC[C@H](C(=O)NCCc2nc(-c3ccccc3)cs2)C1,-9.2
16,CN(C)c1cc(C(=O)N2CCCC2c2cnn(C)c2)ccn1 (stereo unspecified),22.3
17,O=C(O)c1ccccc1-c1ccc(CN2CC(c3ccncn3)C2)o1,6.1
18,CC(NC1CCCC1)c1ccccc1-n1cccn1 (stereo unspecified),-8.66

# Reference: ChEMBL document CHEMBL4513216, “Probing the Open Global Health Chemical Diversity Library for Multistage-Active Starting Points for Next-Generation Antimalarials” (ACS Infect Dis, 2020)
